From ChEMBL document CHEMBL1961873, “Compounds: GSK PKIS; Assays: Nanosyn kinase panel” (2012)

Tests used:
[1] = biological target: Sphingosine kinase 1 (Homo sapiens) (UniProt Q9NYA1); details: at 1 µM;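 note: mean SPHK1 inhibition value reported from the GSK PKIS kinase panel screen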
[2] = biological target: T1, Sphingosine kinase 2 (Homo sapiens) (UniProt Q9NRA0); details: at 0.1 µM
T1 sequence (whole entry): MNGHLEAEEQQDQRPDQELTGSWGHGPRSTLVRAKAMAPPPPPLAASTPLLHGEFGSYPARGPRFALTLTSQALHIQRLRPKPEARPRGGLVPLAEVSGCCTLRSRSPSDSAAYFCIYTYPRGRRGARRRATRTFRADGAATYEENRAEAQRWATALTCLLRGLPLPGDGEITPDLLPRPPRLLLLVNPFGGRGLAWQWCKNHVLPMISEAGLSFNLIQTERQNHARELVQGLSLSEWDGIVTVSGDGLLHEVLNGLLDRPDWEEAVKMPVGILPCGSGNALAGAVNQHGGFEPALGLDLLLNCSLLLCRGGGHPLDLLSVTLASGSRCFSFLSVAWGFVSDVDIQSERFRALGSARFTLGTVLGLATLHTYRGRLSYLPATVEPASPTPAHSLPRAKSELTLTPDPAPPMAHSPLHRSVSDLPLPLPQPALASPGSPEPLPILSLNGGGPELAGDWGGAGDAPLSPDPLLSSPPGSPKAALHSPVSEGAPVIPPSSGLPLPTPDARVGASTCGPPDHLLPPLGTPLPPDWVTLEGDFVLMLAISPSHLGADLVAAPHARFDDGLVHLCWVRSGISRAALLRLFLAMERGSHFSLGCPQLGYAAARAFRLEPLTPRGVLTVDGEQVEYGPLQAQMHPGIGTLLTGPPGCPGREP

[3] = biological target: T1, Sphingosine kinase 2 (Homo sapiens); details: at 1 µM
[4] = biological target: Casein kinase II subunit alpha (Homo sapiens) (UniProt P68400); details: at 0.1 µM
Sequence of Casein kinase II subunit alpha (Homo sapiens) (P68400 whole entry, looked up): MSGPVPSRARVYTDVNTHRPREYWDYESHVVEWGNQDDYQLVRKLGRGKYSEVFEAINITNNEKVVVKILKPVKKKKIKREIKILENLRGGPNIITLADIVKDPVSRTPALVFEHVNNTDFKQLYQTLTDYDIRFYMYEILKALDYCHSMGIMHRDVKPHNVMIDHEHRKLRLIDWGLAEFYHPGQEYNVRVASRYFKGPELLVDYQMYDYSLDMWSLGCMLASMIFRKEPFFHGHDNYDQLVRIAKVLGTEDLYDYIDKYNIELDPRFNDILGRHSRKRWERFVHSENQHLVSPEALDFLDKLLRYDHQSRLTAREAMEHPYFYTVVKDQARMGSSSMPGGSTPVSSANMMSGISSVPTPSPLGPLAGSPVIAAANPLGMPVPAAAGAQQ

[5] = biological target: Casein kinase II subunit alpha (Homo sapiens) (UniProt P68400); details: at 1 µM
[6] = biological target: T2, Inhibitor of nuclear factor kappa-B kinase subunit alpha (Homo sapiens) (UniProt O15111); details: at 0.1 µM
T2 sequence (whole entry): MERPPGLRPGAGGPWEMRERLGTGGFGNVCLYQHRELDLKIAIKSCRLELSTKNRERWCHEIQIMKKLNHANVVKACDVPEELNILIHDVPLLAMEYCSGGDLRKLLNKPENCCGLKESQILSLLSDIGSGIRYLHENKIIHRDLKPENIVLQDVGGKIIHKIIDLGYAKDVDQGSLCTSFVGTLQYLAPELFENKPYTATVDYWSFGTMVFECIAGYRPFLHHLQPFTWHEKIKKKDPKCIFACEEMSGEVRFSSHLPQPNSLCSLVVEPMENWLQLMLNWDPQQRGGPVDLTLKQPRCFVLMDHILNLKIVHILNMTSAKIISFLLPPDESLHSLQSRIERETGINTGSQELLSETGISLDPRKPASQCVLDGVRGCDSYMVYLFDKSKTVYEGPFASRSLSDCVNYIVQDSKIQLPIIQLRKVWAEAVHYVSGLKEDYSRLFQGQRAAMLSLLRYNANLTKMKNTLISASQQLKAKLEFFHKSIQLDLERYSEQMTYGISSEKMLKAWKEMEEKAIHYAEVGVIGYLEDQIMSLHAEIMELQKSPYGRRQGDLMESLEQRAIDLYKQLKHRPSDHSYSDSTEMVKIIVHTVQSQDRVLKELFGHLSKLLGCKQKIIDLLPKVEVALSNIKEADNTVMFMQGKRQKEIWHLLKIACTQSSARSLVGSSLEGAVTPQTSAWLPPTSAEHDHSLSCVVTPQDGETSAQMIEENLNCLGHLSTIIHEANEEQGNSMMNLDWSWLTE

[7] = biological target: T2, Inhibitor of nuclear factor kappa-B kinase subunit alpha (Homo sapiens); details: at 1 µM
[8] = biological target: T3, Inhibitor of nuclear factor kappa-B kinase subunit beta (Homo sapiens) (UniProt O14920); details: at 0.1 µM
T3 sequence (whole entry): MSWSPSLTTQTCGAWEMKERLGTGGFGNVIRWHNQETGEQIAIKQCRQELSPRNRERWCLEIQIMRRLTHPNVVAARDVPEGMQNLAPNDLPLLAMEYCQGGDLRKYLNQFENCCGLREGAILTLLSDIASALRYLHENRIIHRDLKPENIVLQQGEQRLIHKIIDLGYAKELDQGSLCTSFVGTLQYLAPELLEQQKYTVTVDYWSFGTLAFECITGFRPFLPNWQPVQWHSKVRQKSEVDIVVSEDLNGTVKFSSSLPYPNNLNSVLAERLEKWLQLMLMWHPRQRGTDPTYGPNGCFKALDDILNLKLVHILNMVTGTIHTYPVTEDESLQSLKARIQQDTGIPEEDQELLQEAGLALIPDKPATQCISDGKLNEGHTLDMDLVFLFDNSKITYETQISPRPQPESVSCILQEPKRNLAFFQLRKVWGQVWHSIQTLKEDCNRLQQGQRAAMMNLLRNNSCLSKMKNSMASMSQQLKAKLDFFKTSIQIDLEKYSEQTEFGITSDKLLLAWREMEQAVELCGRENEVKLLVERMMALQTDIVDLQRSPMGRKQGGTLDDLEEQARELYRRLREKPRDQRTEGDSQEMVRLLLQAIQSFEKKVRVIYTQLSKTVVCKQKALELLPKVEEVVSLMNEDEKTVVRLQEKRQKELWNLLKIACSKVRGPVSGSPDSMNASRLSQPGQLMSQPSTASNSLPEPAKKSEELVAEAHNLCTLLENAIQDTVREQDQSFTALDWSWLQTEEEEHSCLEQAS

[9] = biological target: T3, Inhibitor of nuclear factor kappa-B kinase subunit beta (Homo sapiens); details: at 1 µM
[10] = biological target: T4, Inhibitor of nuclear factor kappa-B kinase subunit epsilon (Homo sapiens) (UniProt Q14164); details: at 0.1 µM;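 note: mean inhibition of IKKε reported, from the GSK PKIS dataset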
T4 sequence (whole entry): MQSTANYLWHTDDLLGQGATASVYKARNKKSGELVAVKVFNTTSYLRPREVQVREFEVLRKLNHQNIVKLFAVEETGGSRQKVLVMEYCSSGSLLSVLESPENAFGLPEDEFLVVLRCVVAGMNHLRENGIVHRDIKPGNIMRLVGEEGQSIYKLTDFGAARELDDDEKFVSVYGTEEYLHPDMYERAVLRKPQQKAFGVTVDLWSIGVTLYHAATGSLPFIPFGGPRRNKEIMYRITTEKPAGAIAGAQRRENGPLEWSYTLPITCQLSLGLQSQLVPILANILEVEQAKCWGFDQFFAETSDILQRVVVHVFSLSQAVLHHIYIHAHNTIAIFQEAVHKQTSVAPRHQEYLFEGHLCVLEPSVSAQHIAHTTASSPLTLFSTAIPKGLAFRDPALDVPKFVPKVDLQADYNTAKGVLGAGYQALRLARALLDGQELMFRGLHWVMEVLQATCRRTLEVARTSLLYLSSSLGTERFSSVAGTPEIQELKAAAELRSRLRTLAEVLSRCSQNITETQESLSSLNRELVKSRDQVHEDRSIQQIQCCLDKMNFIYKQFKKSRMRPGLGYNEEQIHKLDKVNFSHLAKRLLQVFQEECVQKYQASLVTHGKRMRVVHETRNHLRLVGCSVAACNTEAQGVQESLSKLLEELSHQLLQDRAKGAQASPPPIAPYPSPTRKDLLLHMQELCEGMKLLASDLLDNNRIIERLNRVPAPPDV

Sequence of Sphingosine kinase 1 (Homo sapiens) (Q9NYA1 whole entry): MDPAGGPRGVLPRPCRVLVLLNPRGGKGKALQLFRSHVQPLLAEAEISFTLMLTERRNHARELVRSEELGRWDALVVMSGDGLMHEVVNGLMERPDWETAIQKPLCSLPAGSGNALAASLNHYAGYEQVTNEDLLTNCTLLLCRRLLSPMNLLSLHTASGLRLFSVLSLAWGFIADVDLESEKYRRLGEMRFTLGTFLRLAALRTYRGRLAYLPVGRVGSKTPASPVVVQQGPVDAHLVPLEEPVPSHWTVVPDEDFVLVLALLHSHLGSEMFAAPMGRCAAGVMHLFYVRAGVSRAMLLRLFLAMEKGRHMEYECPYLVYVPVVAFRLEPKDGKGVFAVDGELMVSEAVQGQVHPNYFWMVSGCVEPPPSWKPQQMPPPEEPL

Structure (SMILES): O=C1Nc2ccc(-c3cccnc3)cc2C1=Cc1cc(Br)c(O)c(Br)c1
- inhibition [1]: -0.37%
- inhibition [2]: 0.41%
- inhibition [3]: -1.79%
- inhibition [4]: 4.96%
- inhibition [5]: 14.5%
- inhibition [6]: 5.26%
- inhibition [7]: 7.66%
- inhibition [8]: 4.92%
- inhibition [9]: 2.14%
- inhibition [10]: 3.51%
